# Columns and labels:
# Experiment in all cases: yeast three-hybrid, YBZ-1, SC-Leu-His + 0.5 mM 3-AT, 4 days
# Details in all cases: tags: N-Gal4 AD-HA kept; label: inside an RPR1-promoter hybrid RNA with tandem MS2 sites; ssRNA
# PUM1 PUF domain R5-SGV = PUM1 PUF domain R5-SGV (Homo sapiens, UniProt Q14671 828-1176, C1007S;R1008G;Q1011V)
# Outline: (§1)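 The interaction score is the log change in variant frequency from input to selection. Scores were computed in log2 with a pseudocount of 1 for absent variants, using Illumina sequencing of PCR-amplified repeat regions. The input came from four days on SC-Leu and the selection from four days on SC-Leu-His + 0.5 mM 3-AT. The cells were strain YBZ-1 (LexA–MS2 coat fusion, HIS3 reporter) co-expressing Pumilio-1 PUF domain libraries and matching RNA elements from a centromeric plasmid.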
# PUM1 PUF domain R5-DHL = PUM1 PUF domain R5-DHL (Homo sapiens, UniProt Q14671 828-1176, C1007D;R1008H;Q1011L)
# Chain of PUM1 PUF domain R5-DHL (Q14671 828-1176 C1007D/R1008H/Q1011L): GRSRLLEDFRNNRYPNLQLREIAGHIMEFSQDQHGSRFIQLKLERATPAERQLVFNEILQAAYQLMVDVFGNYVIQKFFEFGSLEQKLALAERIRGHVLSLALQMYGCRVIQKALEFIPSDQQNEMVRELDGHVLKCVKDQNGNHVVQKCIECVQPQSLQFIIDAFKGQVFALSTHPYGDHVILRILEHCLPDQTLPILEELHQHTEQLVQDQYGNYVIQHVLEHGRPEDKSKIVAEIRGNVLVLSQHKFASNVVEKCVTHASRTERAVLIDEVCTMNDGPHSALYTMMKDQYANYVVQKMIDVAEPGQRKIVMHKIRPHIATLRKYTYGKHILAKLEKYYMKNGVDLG
# Outline: as §1
# PUM1 PUF domain R5-PRE = PUM1 PUF domain R5-PRE (Homo sapiens, UniProt Q14671 828-1176, C1007P;Q1011E)
# Chain of PUM1 PUF domain R5-PRE (Q14671 828-1176 C1007P/Q1011E): as the sequence (Q14671 828-1176 C1007D/R1008H/Q1011L) above, with D180P, H181R, L184E counted along it
# Outline: as §1
# PUM1 PUF domain R3-LRR = PUM1 PUF domain R3-LRR (Homo sapiens, UniProt Q14671 828-1176, C935L;Q939R)
# Chain of PUM1 PUF domain R3-LRR (Q14671 828-1176 C935L/Q939R): as the sequence (Q14671 828-1176 C1007D/R1008H/Q1011L) above, with C108L, Q112R, D180C, H181R, L184Q counted along it
# Outline: as §1
# PUM1 PUF domain R3-YSV = PUM1 PUF domain R3-YSV (Homo sapiens, UniProt Q14671 828-1176, C935Y;R936S;Q939V)
# Chain of PUM1 PUF domain R3-YSV (Q14671 828-1176 C935Y/R936S/Q939V): as the sequence (Q14671 828-1176 C1007D/R1008H/Q1011L) above, with C108Y, R109S, Q112V, D180C, H181R, L184Q counted along it
# Outline: as §1
# PUM1 PUF domain R3-LHA = PUM1 PUF domain R3-LHA (Homo sapiens, UniProt Q14671 828-1176, C935L;R936H;Q939A)
# Outline: as §1
# PUM1 PUF domain R1-KGL = PUM1 PUF domain R1-KGL (Homo sapiens, UniProt Q14671 828-1176, S863K;R864G;Q867L)
# Chain of PUM1 PUF domain R1-KGL (Q14671 828-1176 S863K/R864G/Q867L): as the sequence (Q14671 828-1176 C1007D/R1008H/Q1011L) above, with S36K, R37G, Q40L, D180C, H181R, L184Q counted along it
# Outline: as §1
# PUM1 PUF domain R1-GRH = PUM1 PUF domain R1-GRH (Homo sapiens, UniProt Q14671 828-1176, S863G;Q867H)
# Outline: as §1
# PUM1 PUF domain R4-EPR = PUM1 PUF domain R4-EPR (Homo sapiens, UniProt Q14671 828-1176, N971E;H972P;Q975R)
# Chain of PUM1 PUF domain R4-EPR (Q14671 828-1176 N971E/H972P/Q975R): as the sequence (Q14671 828-1176 C1007D/R1008H/Q1011L) above, with N144E, H145P, Q148R, D180C, H181R, L184Q counted along it
# Outline: as §1
# PUM1 PUF domain R4-APS = PUM1 PUF domain R4-APS (Homo sapiens, UniProt Q14671 828-1176, N971A;H972P;Q975S)
# Outline: as §1
# PUM1 PUF domain R1-KWM = PUM1 PUF domain R1-KWM (Homo sapiens, UniProt Q14671 828-1176, S863K;R864W;Q867M)
# Outline: as §1
# PUM1 PUF domain R5-RAN = PUM1 PUF domain R5-RAN (Homo sapiens, UniProt Q14671 828-1176, C1007R;R1008A;Q1011N)
# Chain of PUM1 PUF domain R5-RAN (Q14671 828-1176 C1007R/R1008A/Q1011N): as the sequence (Q14671 828-1176 C1007D/R1008H/Q1011L) above, with D180R, H181A, L184N counted along it
# Outline: as §1
# PUM1 PUF domain R3-DWS = PUM1 PUF domain R3-DWS (Homo sapiens, UniProt Q14671 828-1176, C935D;R936W;Q939S)
# Chain of PUM1 PUF domain R3-DWS (Q14671 828-1176 C935D/R936W/Q939S): as the sequence (Q14671 828-1176 C1007D/R1008H/Q1011L) above, with C108D, R109W, Q112S, D180C, H181R, L184Q counted along it
# Outline: as §1
# PUM1 PUF domain R4-RCG = PUM1 PUF domain R4-RCG (Homo sapiens, UniProt Q14671 828-1176, N971R;H972C;Q975G)
# Outline: as §1
# PUM1 PUF domain R6-SWC = biological target: T1, PUM1 PUF domain R6-SWC (Homo sapiens, UniProt Q14671 828-1176, N1043S;Y1044W;Q1047C)
# T1 sequence: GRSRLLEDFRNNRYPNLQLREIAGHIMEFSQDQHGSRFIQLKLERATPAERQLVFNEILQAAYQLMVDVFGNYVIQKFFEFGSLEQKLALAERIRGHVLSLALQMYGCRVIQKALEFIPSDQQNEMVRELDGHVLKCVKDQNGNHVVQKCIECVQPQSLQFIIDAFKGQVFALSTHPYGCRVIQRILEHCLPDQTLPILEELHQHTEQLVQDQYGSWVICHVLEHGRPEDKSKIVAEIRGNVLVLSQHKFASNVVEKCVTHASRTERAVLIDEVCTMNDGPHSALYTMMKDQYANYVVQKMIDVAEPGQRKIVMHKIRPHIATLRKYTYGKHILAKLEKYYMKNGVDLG
# Outline: as §1
# PUM1 PUF domain R8-KKR = PUM1 PUF domain R8-KKR (Homo sapiens, UniProt Q14671 828-1176, N1122K;Y1123K;Q1126R)
# Outline: as §1
# PUM1 PUF domain R4-VGI = PUM1 PUF domain R4-VGI (Homo sapiens, UniProt Q14671 828-1176, N971V;H972G;Q975I)
# Outline: as §1
# PUM1 PUF domain R5-DFP = PUM1 PUF domain R5-DFP (Homo sapiens, UniProt Q14671 828-1176, C1007D;R1008F;Q1011P)
# Chain of PUM1 PUF domain R5-DFP (Q14671 828-1176 C1007D/R1008F/Q1011P): as the sequence (Q14671 828-1176 C1007D/R1008H/Q1011L) above, with H181F, L184P counted along it
# Outline: as §1
# PUM1 PUF domain R5-DKR = PUM1 PUF domain R5-DKR (Homo sapiens, UniProt Q14671 828-1176, C1007D;R1008K;Q1011R)
# Chain of PUM1 PUF domain R5-DKR (Q14671 828-1176 C1007D/R1008K/Q1011R): as the sequence (Q14671 828-1176 C1007D/R1008H/Q1011L) above, with H181K, L184R counted along it
# Outline: as §1
# PUM1 PUF domain R5-KGV = PUM1 PUF domain R5-KGV (Homo sapiens, UniProt Q14671 828-1176, C1007K;R1008G;Q1011V)
# Chain of PUM1 PUF domain R5-KGV (Q14671 828-1176 C1007K/R1008G/Q1011V): as the sequence (Q14671 828-1176 C1007D/R1008H/Q1011L) above, with D180K, H181G, L184V counted along it
# Outline: as §1
# Chain of PUM1 PUF domain R5-SGV (Q14671 828-1176 C1007S/R1008G/Q1011V): as the sequence (Q14671 828-1176 C1007D/R1008H/Q1011L) above, with D180S, H181G, L184V counted along it
sequence,measurement,setting,value
GGCUAGAACUAGUGGAUCCCCCGGCGCCCGGCGGCUCGAGCCCGGGUAAGUGUGAAUAGUCUGCAUGCCGCCGGGCGCCAUGCCUGCAGGUCGACUCUAGAAAACAUG,binding signal,PUM1 PUF domain R5-SGV,2.69 log2 enrichment (interaction score)
same,binding signal,PUM1 PUF domain R5-DHL,2.54 log2 enrichment (interaction score)
same,binding signal,PUM1 PUF domain R5-PRE,3.8 log2 enrichment (interaction score)
GGCUAGAACUAGUGGAUCCCCCGGCGCCCGGCGGCUCGAGCCCGGGUAAGUGUAAGUAGUCUGCAUGCCGCCGGGCGCCAUGCCUGCAGGUCGACUCUAGAAAACAUG,binding signal,PUM1 PUF domain R3-LRR,3.15 log2 enrichment (interaction score)
same,binding signal,PUM1 PUF domain R3-YSV,2.32 log2 enrichment (interaction score)
same,binding signal,PUM1 PUF domain R3-LHA,6.33 log2 enrichment (interaction score)
GGCUAGAACUAGUGGAUCCCCCGGCGCCCGGCGGCUCGAGCCCGGGUAAGUGUAAAUCGUCUGCAUGCCGCCGGGCGCCAUGCCUGCAGGUCGACUCUAGAAAACAUG,binding signal,PUM1 PUF domain R1-KGL,3.12 log2 enrichment (interaction score)
same,binding signal,PUM1 PUF domain R1-GRH,1.98 log2 enrichment (interaction score)
GGCUAGAACUAGUGGAUCCCCCGGCGCCCGGCGGCUCGAGCCCGGGUAAGUGUAUAUAGUCUGCAUGCCGCCGGGCGCCAUGCCUGCAGGUCGACUCUAGAAAACAUG,binding signal,PUM1 PUF domain R4-EPR,2.23 log2 enrichment (interaction score)
GGCUAGAACUAGUGGAUCCCCCGGCGCCCGGCGGCUCGAGCCCGGGUAAGUGUAAUUAGUCUGCAUGCCGCCGGGCGCCAUGCCUGCAGGUCGACUCUAGAAAACAUG,binding signal,PUM1 PUF domain R3-LRR,0.21 log2 enrichment (interaction score)
same,binding signal,PUM1 PUF domain R3-LHA,3.56 log2 enrichment (interaction score)
GGCUAGAACUAGUGGAUCCCCCGGCGCCCGGCGGCUCGAGCCCGGGUAAGUGUACAUAGUCUGCAUGCCGCCGGGCGCCAUGCCUGCAGGUCGACUCUAGAAAACAUG,binding signal,PUM1 PUF domain R4-EPR,3.74 log2 enrichment (interaction score)
same,binding signal,PUM1 PUF domain R4-APS,1.86 log2 enrichment (interaction score)
GGCUAGAACUAGUGGAUCCCCCGGCGCCCGGCGGCUCGAGCCCGGGUAAGUGUAAAUGGUCUGCAUGCCGCCGGGCGCCAUGCCUGCAGGUCGACUCUAGAAAACAUG,binding signal,PUM1 PUF domain R1-KGL,1.8 log2 enrichment (interaction score)
same,binding signal,PUM1 PUF domain R1-KWM,1.15 log2 enrichment (interaction score)
GGCUAGAACUAGUGGAUCCCCCGGCGCCCGGCGGCUCGAGCCCGGGUAAGUGUAAAUUGUCUGCAUGCCGCCGGGCGCCAUGCCUGCAGGUCGACUCUAGAAAACAUG,binding signal,PUM1 PUF domain R1-KWM,3.92 log2 enrichment (interaction score)
same,binding signal,PUM1 PUF domain R1-GRH,2.32 log2 enrichment (interaction score)
GGCUAGAACUAGUGGAUCCCCCGGCGCCCGGCGGCUCGAGCCCGGGUAAGUGUAAAUAGUCUGCAUGCCGCCGGGCGCCAUGCCUGCAGGUCGACUCUAGAAAACAUG,binding signal,PUM1 PUF domain R5-RAN,2.14 log2 enrichment (interaction score)
same,binding signal,PUM1 PUF domain R3-DWS,4.09 log2 enrichment (interaction score)
same,binding signal,PUM1 PUF domain R4-EPR,4.56 log2 enrichment (interaction score)
same,binding signal,PUM1 PUF domain R4-RCG,3.26 log2 enrichment (interaction score)
same,binding signal,PUM1 PUF domain R4-APS,4.36 log2 enrichment (interaction score)
same,binding signal,PUM1 PUF domain R5-DHL,3.58 log2 enrichment (interaction score)
same,binding signal,PUM1 PUF domain R6-SWC,3.92 log2 enrichment (interaction score)
same,binding signal,PUM1 PUF domain R8-KKR,1.33 log2 enrichment (interaction score)
same,binding signal,PUM1 PUF domain R4-VGI,2.49 log2 enrichment (interaction score)
same,binding signal,PUM1 PUF domain R5-PRE,3.07 log2 enrichment (interaction score)
GGCUAGAACUAGUGGAUCCCCCGGCGCCCGGCGGCUCGAGCCCGGGUAAGUGUUAAUAGUCUGCAUGCCGCCGGGCGCCAUGCCUGCAGGUCGACUCUAGAAAACAUG,binding signal,PUM1 PUF domain R5-DFP,5.24 log2 enrichment (interaction score)
same,binding signal,PUM1 PUF domain R5-PRE,2.73 log2 enrichment (interaction score)
GGCUAGAACUAGUGGAUCCCCCGGCGCCCGGCGGCUCGAGCCCGGGUAAGUGUCAAUAGUCUGCAUGCCGCCGGGCGCCAUGCCUGCAGGUCGACUCUAGAAAACAUG,binding signal,PUM1 PUF domain R5-DKR,5.01 log2 enrichment (interaction score)
same,binding signal,PUM1 PUF domain R5-RAN,2.21 log2 enrichment (interaction score)
same,binding signal,PUM1 PUF domain R5-KGV,4.44 log2 enrichment (interaction score)
same,binding signal,PUM1 PUF domain R5-DHL,2.14 log2 enrichment (interaction score)
GGCUAGAACUAGUGGAUCCCCCGGCGCCCGGCGGCUCGAGCCCGGGUAAGCGUAAAUAGUCUGCAUGCCGCCGGGCGCCAUGCCUGCAGGUCGACUCUAGAAAACAUG,binding signal,PUM1 PUF domain R8-KKR,5.03 log2 enrichment (interaction score)

# Source: publication PMC8384837, “Expanding the binding specificity for RNA recognition by a PUF domain”
